From PubChem
DAX1 inh-1: inhibitors of DAX1 repression of SF-1 activated StAR promoter; HEK293T StAR-luciferase reporter, SF-1/DAX-1 repression relief; inhibition, % at 6.8 µM; hit rate 1.1% among 370,000;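 active = inhibition above the mean over all tested compounds plus 3 SD, cut at about 3.6% in these data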;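 note: 0% = DAX-1 cells with DMSO and 100% = cells lacking DAX-1 with DMSO; higher inhibition means more luminescence from relief of DAX-1 repression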
hgDAF12 agonist: agonists of H. glycines DAF-12 nuclear receptor; HEK293 GAL4-hgDAF12 UAS-luciferase reporter, agonist luminescence; normalized to butyrate control; activation, % at 6.8 µM; hit rate 1.8% among 370,000;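 active = activation above a cutoff set at the mean of all screened compounds plus 3 SD, cut at about 10% in these data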;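 note: 0% = DMSO wells and 100% = sodium butyrate wells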
DAX1 inh-2: NR0B1 (DAX1) inhibition | HEK293 Gal4-DAX1 luciferase reporter, luminescence | inhibition, % at 6.75 µM | hit rate 0.99% among 340,000 | AID 504766;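 active = inhibition above the mean over all tested compounds plus 3 SD, cut at about 4.2% in these data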;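 note: 0% = DAX1-transfected cells with DMSO and 100% = empty-vector control cells with DMSO; inhibition shows as a rise in luminescence from relieved DAX1 repression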
Target sequence (P51843 207-470 limits assumed): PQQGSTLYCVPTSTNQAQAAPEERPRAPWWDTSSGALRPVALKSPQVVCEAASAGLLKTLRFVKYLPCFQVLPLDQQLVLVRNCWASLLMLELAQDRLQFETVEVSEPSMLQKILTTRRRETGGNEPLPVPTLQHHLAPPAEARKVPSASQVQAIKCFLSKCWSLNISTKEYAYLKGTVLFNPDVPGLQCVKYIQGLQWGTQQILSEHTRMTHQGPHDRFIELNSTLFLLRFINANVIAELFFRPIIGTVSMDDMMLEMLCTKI
ssDAF12 agonist: activators of S. stercoralis DAF-12 nuclear receptor | HEK293 ssDAF-12/GRIP1 lit1-tk-luc reporter, luminescence; % of 3 µM dafachronic acid response | activation, % at 6.8 µM | hit rate 1% among 370,000 | AID 652126;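 active = activation above the mean over all tested compounds plus 3 SD, cut at about 0.9% in these data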;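 note: 0% = DMSO-only wells and 100% = 3 µM delta7-dafachronic acid wells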
hcDAF-12 act: activates DAF-12 receptor from parasite H. contortus. AID 652067. activation, % at 6.8 µM. hit rate 1.4% among 370,000. HEK293 hcDAF-12 lit1-tk-luc reporter, luminescence; 0% DMSO, 100% Δ7-dafachronic acid;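 active = activation above the mean of all tested compounds plus 3 SD, cut at about 5.5% in these data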;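 note: 100% = response to 3 µM Δ7-dafachronic acid high control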
The depositor's hits bear a star; / = no result shown. Shown are actives, neighbours in structure and some others; about 4.1% of the full set was active somewhere.

SMILES	DAX1 inh-1	hgDAF12 agonist	DAX1 inh-2	ssDAF12 agonist	hcDAF-12 act
CCCn1c(NC(=O)c2ccccc2)nc(Cc2ccccc2)c1-c1ccc(OC)cc1	1	0	/	-1	0
COc1cc(NS(=O)(=O)c2cc3[nH]c(=O)c(=O)[nH]c3cc2C)cc(OC)c1OC	1	-2	4.8*	-1	5
O=C(NCc1ccccn1)c1ccc2c(c1)N(Cc1ccccc1)CCS2	0	-3	1	-2	-1
Cc1cccc(NC(=S)N/N=C/c2c[nH]c3ccccc23)c1	0	14*	-1	0	0
CC(C)(C)c1ccc(C(=O)NCC(=O)O)cc1	1	0	4.8*	-1	-1
Cc1ccc(C)c(C(=O)COc2ccc(C)nc2[N+](=O)[O-])c1	0	-2	0	0	2
COc1ccc(NC(=O)N2CCC(c3nc4ccc(Cl)cc4[nH]3)CC2)cc1OC	-1	0	/	-2	-4
COc1ccccc1Cc1c(-c2ccc(C#N)cc2)nc2ccc(Br)cn12	0	4	/	-1	6.0*
FC(F)(F)c1ccccc1NC(=S)OCCN1CCCC12CCC(c1ccccc1)CC2 (configuration not stated)	/	1	/	-1	-3
Cc1ccc(/C=N/NC(=S)N2CCOCC2)cc1	2	12*	1	0	4
Cc1ccc(C(=O)N2c3ccccc3N=C(c3ccccc3)C2C(=O)NC(C)C)cc1 (configuration not stated)	2	10	/	1.0*	3
OC(CCN1CCCCC1)(c1ccccc1)c1ccccc1	1	7	-1	-1	-1
O=C(NCCSC1CCCCC1)c1ccccc1	2	5	0	0	1
Cc1ccccc1S(=O)(=O)N1CCCc2nc(-c3ccc(Br)cc3)ccc21	0	0	/	-1	0
O=C(CNCc1ccccc1Cl)Nc1ccc2c(c1)OCCO2	3	12*	2	-1	0
CCCc1[nH][nH]c(=O)c1C(c1cccc(Cl)c1)C(C#N)C#N (configuration not stated)	1	0	4.5*	-1	-2
CCCCNC(=O)OCCCN1CCC2(CCC(c3ccccc3)CC2)C1 (configuration not stated)	1	8	/	-1	0
O[C@H](COc1cc(F)cc(F)c1)CN1CCC(C(O)(c2ccccc2)c2ccccc2)CC1	-1	-2	/	-1	-1
O=C(c1cc2ncccn2n1)N1CCc2c([nH]c3ccccc23)C1c1ccccc1F (configuration not stated)	1	0	1	0	2
C=CCN=C1NC(CCc2ccccc2)C(C(=O)OC)=C(C)N1Cc1ccccc1C(F)(F)F (configuration not stated)	-2	-2	/	-1	-1
CC(=O)NC(CC(=O)OCC(=O)c1c(N)n(CC(C)C)c(=O)n(C)c1=O)c1ccccc1 (configuration not stated)	-3	-1	-2	-1	0
CC(NC(=O)CCc1nnc(C2(c3ccc(Cl)cc3)CCC2)o1)C1CC1 (configuration not stated)	0	3	4.4*	0	0
O=C(NC1CCCCN(Cc2cccc(C(F)(F)F)c2)C1=O)c1ccc(F)c(F)c1 (configuration not stated)	-1	-3	/	-1	-3
COc1ccc(NC(=O)CSc2ncnc3scc(-c4ccc(C)cc4)c23)cc1OC	-2	3	/	-2	-4
CC(C)CN1C(=O)[C@]2(CC(=O)N(C)C2c2ccccc2)c2cc(-n3cc(-c4ccccc4)nn3)ccc21 (some centres not stated)	-2	0	/	-2	-3
SMILES	DAX1 inh-1	hgDAF12 agonist	DAX1 inh-2	ssDAF12 agonist	hcDAF-12 act
O=C1NC2(CCCCC2)C(=O)N1c1ccccc1	-1	0	5.8*	-1	-1
CCOc1ccc2oc(C(=O)Nc3ccc4c(c3)OCO4)c(C)c2c1	1	11*	0	0	3
Cc1cccc(C(=O)Nc2ccc(N3CCN(S(C)(=O)=O)CC3)cc2)c1	1	11*	0	0	0
COc1cccc(COC(=O)Nc2ccccc2)c1OC	3	12*	/	0	2
O=C(N/N=C/c1c[nH]c2ccccc12)c1[nH]c2ccc(Br)cc2c1-c1ccccc1	2	-2	1	1.4*	4
O=C(CSc1nnc(NC(=O)c2ccc3c(c2)OCO3)s1)NCc1ccco1	2	13*	-2	0	5.9*
CN(C)C(=O)C1(c2ccccc2)CCN(S(=O)(=O)c2ccccc2)CC1	0	2	1	-1	0
COc1ccc(NC(=S)N2CCC(c3ccccc3)C2)cc1 (configuration not stated)	2	12*	1	0	4
COc1ccc(C(=O)c2c3ccc(OC)cc3[n+]([O-])n2Cc2ccc(C(N)=O)cc2)cc1	0	4	2	1	6.3*
COC(=O)C1CN(Cc2cn(Cc3ccccc3)nn2)CCS(=O)(=O)N1Cc1ccc(Cl)cc1 (configuration not stated)	0	-1	/	-2	-2
O=C(NCCOc1ccccc1F)c1cc(F)c(F)cc1Cl	3.7*	13*	1	1.2*	5
O=C(N/N=C1\CC(c2ccccc2)Oc2ccccc21)c1ccccn1 (configuration not stated)	3.8*	1	0	-1	4
CC1CCCC=CC2CC(OC(=O)CN(C)C)CC2C(O)C=CC(=O)O1 (configuration not stated)	4.5*	-8	-2	-2	-2
COc1ccc(-c2csc(-c3ccc(O)cc3)n2)cc1	-2	13*	-3	0	2
COc1ccc(NC(=S)N2CCN(c3ccccc3)CC2)c(OC)c1	0	-1	0	-1	0
COC(=O)[C@H](C(C)C)N1CCc2nnn(Cc3ccccc3)c2-c2cc(F)ccc2S1(=O)=O	0	1	/	-1	-2
COc1ccc2c(c1)CCCN2C(=O)C1CCCN(S(=O)(=O)c2cccc3cccnc23)C1 (configuration not stated)	0	-4	/	-1	-1
O=C(/C=C/[C@H]1O[C@@H](n2ccc(=O)[nH]c2=O)[C@H](O)[C@@H]1O)N1CCN(Cc2ccc(F)cc2)CC1	3	-1	/	-1	-1
CCOc1ccc(-n2c(SCC(=O)Nc3ccc4cn[nH]c4c3)nnc2-c2ccc(C(C)(C)C)cc2)cc1	-1	3	/	-1	-1
CC(C)C[C@H](NC1(C(=O)NC2CCCCC2)CCCCC1)C(=O)NCCc1c[nH]c2ccccc12	/	-5	/	-1	3
COC(=O)c1sc(NC(=O)c2ccc([N+](=O)[O-])o2)c(C#N)c1C	-2	-2	4.7*	-2	-1
C/C(=C\C(=O)c1ccccc1)Nc1ccc(O)cc1	-1	-3	-1	1.1*	-1
COc1cccc(NC(=O)Nc2ccc(CC(=O)O)cc2)c1	0	-5	0	-1	-1
COc1ccccc1-c1nnc(SCC(=O)Nc2cccnc2Cl)n1C	1	0	0	0.9*	4
C#CCNC(=O)C[C@H]1C[C@@]2(C(=O)OC)C(=C[C@H](C3CCCC3)O[C@@H]2C)N(CCC2=CCCCC2)C1=O	1	1	/	-1	-2
O=C(NCCCN1CCN(c2ccc(F)cc2)CC1)Nc1ccccc1	2	-3	/	-1	-2
COc1cccc(CN2CCN(Cc3cc(OC)c(OC)c(OC)c3)CC2)c1OC	0	2	-2	1.3*	4
COc1ccc(C(=O)COC(=O)c2cccnc2Cl)c(OC)c1	1	13*	2	-1	0
